This is a sample that favours compounds with a hit; in the whole collection about 3.8% have one here.
M18AAP inhibitor: PfM18AAP inhibitors, malaria aminopeptidase, primary screen, biochemical, QFRET, recombinant enzyme. M18 aspartyl aminopeptidase (Plasmodium falciparum 3D7). H-Glu-NHMec fluorogenic cleavage. inhibition, % at 7.35 µM. 290,000 tested, 1.2% active. AID 1822, 2009;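 active = inhibition above the campaign mean inhibition over all tested compounds plus 3 SD, cut at about 28% in these data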;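 note: 0% = plate median of test compound wells and 100% = 2 mM ZnCl2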
DSG3 Ab inh: inhibitors of pemphigus antibody binding to DSG3, primary screen, biochemical, bead-based, flow cytometry, scFv-GFP | DSG3-coupled beads, scFv-anti-DSG3-GFP binding; hits give low values | binding (percent of control), % at 10 µM | 310,000 tested, 0.48% active;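 active = binding more than 3 SD below its plate's average and above zero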;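 note: hits lower antibody fragment binding to DSG3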
PAFAH1B2 FP inh: PAFAH1B2 enzyme inhibitors, primary screen, biochemical, fluorescence polarization, human; recombinant PAFAH1B2, FP-rhodamine activity probe; inhibition, % at 3.39 µM; 340,000 tested, 1.2% active; AID 492953, 2010;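 active = inhibition above the mean of all tested compounds plus 3 SD, cut at about 24% in these data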;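 note: 0% = enzyme with DMSO and 100% = wells lacking PAFAH1B2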
Target sequence (P68402 whole entry, looked up): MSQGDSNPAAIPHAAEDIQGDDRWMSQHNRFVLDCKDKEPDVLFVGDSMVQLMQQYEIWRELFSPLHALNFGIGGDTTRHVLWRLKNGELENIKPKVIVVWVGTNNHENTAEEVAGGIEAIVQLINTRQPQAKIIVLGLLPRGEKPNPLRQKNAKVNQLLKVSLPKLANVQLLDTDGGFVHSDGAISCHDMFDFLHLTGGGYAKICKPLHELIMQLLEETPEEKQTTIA
PAFAH1B3 inh: PAFAH1B3 enzyme inhibitors, primary screen, biochemical, fluorescence polarization, human. 340,000 tested, 0.28% active. recombinant PAFAH1B3, FP-rhodamine probe. Platelet-activating factor acetylhydrolase IB subunit alpha1 (Homo sapiens), Q15102. inhibition, % at 3.39 µM. AID 492972, 2010;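 active = inhibition above the screen-wide average of all tested compounds plus 3 SD, cut at about 25% in these data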;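 note: 0% = enzyme with DMSO only and 100% = wells lacking PAFAH1B3 protein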
Target sequence (Q15102 whole entry, looked up): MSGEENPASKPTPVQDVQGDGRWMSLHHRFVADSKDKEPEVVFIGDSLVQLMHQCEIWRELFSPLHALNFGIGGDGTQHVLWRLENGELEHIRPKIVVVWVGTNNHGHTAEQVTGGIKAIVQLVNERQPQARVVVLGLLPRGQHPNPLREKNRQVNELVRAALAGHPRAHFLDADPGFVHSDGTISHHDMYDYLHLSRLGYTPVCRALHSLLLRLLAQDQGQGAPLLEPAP
PAFAH2 FP inh: PAFAH2 enzyme inhibitors, primary screen, biochemical, fluorescence polarization, human; Platelet-activating factor acetylhydrolase 2, cytoplasmic (Homo sapiens), Q99487; recombinant PAFAH2, FP-rhodamine activity probe; inhibition, % at 3.39 µM; 340,000 tested, 0.99% active; AID 492956, 2010;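 active = inhibition above the mean over all tested compounds plus 3 SD, cut at about 30% in these data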;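 note: inhibitors block probe labeling of enzyme so polarization drops; 0% = enzyme with DMSO and 100% = wells lacking PAFAH2 protein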
pPAFAH inh: pPAFAH enzyme inhibitors, primary screen, biochemical, fluorescence polarization, human; 330,000 tested, 1.5% active; inhibition, % at 3.39 µM; recombinant pPAFAH, FP-rhodamine probe fluorescence polarization; AID 463082, 2010;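 active = inhibition above the mean inhibition across the screen plus 3 SD, cut at about 25% in these data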;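 note: inhibitors block binding of the rhodamine activity-based probe so polarization drops; 0% = enzyme with DMSO and 100% = wells lacking pPAFAH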
PAFAH2 FP conf: PAFAH2 enzyme inhibitors, confirmation, biochemical, fluorescence polarization, human; shares compounds with PAFAH2 FP inh; recombinant PAFAH2, FP-rhodamine activity probe; inhibition, % at 3.39 µM; 2,300 tested, 65% active; AID 493030, 2011;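 active = mean inhibition over three repeats above a set limit taken from the earlier primary screen, cut at about 30% in these data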;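 note: inhibitor blocks binding of rhodamine activity probe so polarization falls; 0% = enzyme with DMSO and 100% = wells lacking PAFAH2 protein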
* hit, by the source's call; . = not tested or not shown.

SMILES	M18AAP inhibitor	DSG3 Ab inh	PAFAH1B2 FP inh	PAFAH1B3 inh	PAFAH2 FP inh	pPAFAH inh	PAFAH2 FP conf
Nc1ncnc2c1ncn2[C@@H]1O[C@H](CNS(=O)(=O)c2cc3ccccc3s2)[C@@H](O)[C@H]1O	.	107.5	2.1	6.9	-2.7	0.8	.
COc1ccc(CCNC(=O)c2cccc(S(=O)(=O)NC(C)c3ccccc3)c2)cc1 (configuration not stated)	.	112.1	21.9	4.8	3.1	-0.4	.
O=C(COC(=O)c1ccc(O)cc1O)NC12CC3CC(CC(C3)C1)C2	.	109.7	12.4	-1.6	74.6*	11.5	59.9*
Cc1cc(OCC(=O)Nc2cccnc2)c2c(C)c(C)c(=O)oc2c1	-3.5	.	0.5	4.3	-6.3	2.7	.
COc1ccccc1CNC(=O)COC(=O)/C=C/c1cccs1	-9.9	85.7	4.7	6.5	50.5*	13.9	36.9*
Cc1cccc(NC(=O)N2CCc3ccccc3C2)c1C	1.3	106.8	-0.9	0.3	-3.0	.	.
Cc1noc(C)c1COC(=O)c1cccc(N(C)C)c1	-11.6	99.9	10.4	2.8	3.3	3.0	.
O=C(Nc1nc(-c2ccccc2)cs1)NC1CCCCC1	4.4	100.9	5.8	3.7	29.8*	-0.5	1.4
C#CCOc1coc(COC(=O)c2ccccc2)cc1=O	-5.9	121.2	4.3	8.1	50.1*	0.1	29.9*
CC(=O)c1ccccc1NC(=O)CCCNC(=O)c1ccc(Cl)cc1	1.7	96.8	6.6	2.4	4.7	-4.2	.
CCc1noc(C)c1C(=O)N(CCC(C)C)c1c(N)n(Cc2ccccc2)c(=O)[nH]c1=O	.	123.9	-1.8	3.2	1.4	4.7	.
COc1ccc(C(=O)NC2CCN(CC(=O)NCc3cccc(OC)c3)CC2)cc1	2.2	92.4	-1.2	-2.0	4.3	2.1	.
Cc1cc(C)nc(N/N=C2/CCCC/C2=C\c2ccccc2)n1	-1.3	97.9	21.6	10.5	0.2	1.6	.
NS(=O)(=O)c1cc2c(cc1Cl)NC(CSCc1ccccc1)=NS2(=O)=O	4.1	107.2	23.3	-4.1	33.9*	-5.0	26.2
COc1ccc(CCNC(=O)COC(=O)c2ccc(N3CCCC3=O)cc2)cc1	-5.5	95.2	7.7	3.4	55.6*	1.8	39.7*
O=C(COC(=O)C1CC2CCCC(C1)C2=O)NC1CCCCC1 (configuration not stated)	.	100.0	1.2	6.3	63.0*	2.5	54.9*
O=C(COC(=O)C1C2CC3OC(=O)C1C3C2)Nc1ccccc1 (configuration not stated)	7.1	116.7	-1.9	6.1	74.8*	1.5	66.1*
Cc1ccc(F)cc1NC(=O)COC(=O)c1ccc2ncsc2c1	.	.	-8.0	8.2	49.3*	-3.0	54.4*
COc1cc(/C=C/C(=O)OCC(=O)NCCCc2ccccc2)cc(OC)c1OC	.	109.0	4.4	5.4	19.2	7.3	.
Cc1ccc2nc(Nc3nc(C)cc(-c4ccccc4)n3)[nH]c(=O)c2c1	-0.5	93.1	6.5	3.2	0.5	3.1	.
Cc1ccc(NC(=O)COC(=O)c2ccc(OC(F)F)cc2)cc1S(=O)(=O)N1CCCCC1	.	.	-2.3	-0.7	51.4*	.	42.2*
O=C(COC(=O)C12CC3CC(CC(O)(C3)C1)C2)Nc1ccc(OC(F)F)cc1	.	95.6	3.7	10.3	45.2*	.	29.2
O=C(NCC1CCCO1)c1ccc(OC2CCN(C(=O)C3CC3)CC2)cc1 (configuration not stated)	2.7	106.8	-3.3	11.6	6.0	6.5	.
O=C(O)C(Cc1ccccc1)N1C(=O)c2c(Cl)c(Cl)c(Cl)c(Cl)c2C1=O (configuration not stated)	.	.	6.5	-3.0	31.7*	0.3	25.9
Cc1cc(Cl)ccc1C(=O)C1CCCN(C(=O)CN2CCOC2=O)C1 (configuration not stated)	2.1	100.7	-4.4	5.2	-10.6	.	.
SMILES	M18AAP inhibitor	DSG3 Ab inh	PAFAH1B2 FP inh	PAFAH1B3 inh	PAFAH2 FP inh	pPAFAH inh	PAFAH2 FP conf
CC1CN(C(=O)COC(=O)c2cc(=O)[nH]c3ccccc23)CC(C)O1 (configuration not stated)	.	94.9	.	.	.	.	.
C=C(C)COc1ccc(C2NC(=O)c3ccccc3O2)cc1OCC (configuration not stated)	0.8	97.0	1.0	5.2	-2.0	.	.
O=C(COC(=O)CC1CCCCC1)Nc1c(Cl)cccc1Cl	.	.	7.0	3.3	37.6*	19.5	31.3*
CC(C)(C)C(=O)O/N=C1\CCS(=O)(=O)c2sccc21	1.1	93.7	5.6	-8.0	40.6*	2.3	34.0*
CC1CCc2sc(C(=O)OCC(=O)NCc3ccc(F)cc3)cc2C1 (configuration not stated)	1.9	.	0.3	9.1	46.0*	-1.1	40.1*
CCOc1ccc(NS(=O)(=O)c2c(C)nc3sc(CC)nn3c2=O)cc1	1.0	96.9	2.0	9.2	7.1	-0.2	.
O=C(COC(=O)c1ccccc1)Nc1ccccc1Br	1.9	105.2	-1.6	-7.2	36.4*	10.3	25.3
O=C(COC(=O)c1ccc(O)cc1)Nc1ccc2c(c1)OCO2	.	88.0	1.5	3.8	88.8*	10.9	80.9*
Cc1ccc(C(=O)OCc2nnc(-c3ccc(Br)cc3)o2)cc1	1.0	100.7	0.1	8.3	72.4*	10.3	58.4*
CC(=O)C(Cc1ccccc1)NC(=O)COC(=O)c1cccc(C)c1[N+](=O)[O-] (configuration not stated)	.	.	6.7	13.8	35.5*	6.3	13.8
Cc1csc(NC(=O)C2CC(=O)N(c3ccc(C)c(C)c3)C2)n1 (configuration not stated)	-2.4	83.6	1.5	7.4	5.6	4.2	.
O=C(c1cc(-c2ccccc2Cl)on1)N1CCN(C(=O)c2ccco2)CC1	-1.1	108.0	4.8	2.4	43.1*	8.8	35.3*
c1ccc(COc2ncnc3c2ncn3CCCN2CCN(c3ncccn3)CC2)cc1	.	112.0	.	.	.	.	.
CCN(CC)c1ccc(S(=O)(=O)N2CCOCC2)cc1NC(=O)COC(=O)/C=C/c1ccco1	.	.	1.7	-3.2	54.8*	.	42.4*
Cc1cccc(C(=O)O/N=C(\N)CS(=O)(=O)c2ccccc2)c1	-5.9	103.9	3.8	2.1	43.9*	16.1	36.4*
N#Cc1ccccc1NC(=O)COC(=O)c1ccc2c(c1)OCO2	.	.	4.3	8.2	61.6*	3.9	53.4*
COc1ccc(C(C(=O)NCC2CCCO2)N(C(=O)CNC(=O)c2cccs2)c2ccccc2C)cc1OC (configuration not stated)	-1.4	101.7	5.1	5.2	-0.2	0.8	.
O=C(/C=C/c1ccco1)OCc1nnc(-c2ccccc2)o1	4.1	91.3	2.7	8.5	67.7*	4.5	54.5*
COc1cc(-c2cc(OC)c3c(C)oc(C)c3c(=O)c2)ccc1O	21.4	97.0	-0.6	10.9	1.4	5.5	.
Cc1c(C)c2c(OCC(=O)Nc3cccnc3)cc3c(c2oc1=O)CCC(C)(C)O3	-9.7	102.3	4.3	9.9	33.3*	20.2	11.3

Bioassay records from PubChem.
